High-throughput results deposited in PubChem by several laboratories.
PGE2 EP2 inh – blocks the human prostaglandin E2 receptor EP2. P43116. C6 glioma cells expressing human EP2, cAMP TR-FRET; cells stimulated with saturating PGE2. inhibition, % at 25 µM. 260,000 compounds, 0.52% hits. AID 1422;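 active = percent inhibition above 40 after rounding to a whole number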;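 note: rat C6 glioma host cells with rolipram phosphodiesterase inhibitor present; the protocol text gives 20 µM as final concentration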
EP2 modulator – modulates human prostaglandin E2 receptor EP2 signaling. P43116. EP2-expressing cells, cAMP HTRF FRET, PGE2 co-stimulation. induction, % at 25 µM. 260,000 compounds, 0.83% hits. AID 940;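 active = compounds whose cAMP rise, as percent of the full-agonist control response, exceeds 60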;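 note: rat C6 glioma line stably carrying human EP2 under a CMV promoter; the protocol text gives 20 µM as final concentration; 100% = response of wells given 1 µM PGE2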
SKN-1 inh – inhibitors of C. elegans SKN-1 | C. elegans VP596 Pgst-4::GFP/RFP ratio, acrylamide-induced, 24 h | inhibition, % at 21.8 µM | 360,000 compounds, 0.49% hits | AID 624304;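 active = interference check ratio from 0.5 to 1.5 plus GFP to RFP signal ratio inhibition reaching or exceeding a fixed threshold, cut at about 30% in these data, passing the limit was not always enough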
PG9 Ab binder – binds the HIV-1 gp120 antibody PG9 | TR-FRET gp120-PG9 antibody binding | inhibition, % at 6.7 µM | 360,000 compounds, 0.43% hits | AID 624416; in the data active = inhibition above about 8.5%
NR1D1 modulator – Rev-erb alpha (human) modulation | P20393 | Rev-erbα–FITC-DNA binding, fluorescence polarization, 90 min | activity, % at 10 µM | 370,000 compounds, 0.79% hits;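 active = activity above about 14%, limit read from the data; passing the limit was not always enough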;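 note: 0% = DMSO wells with 35 nM protein and 100% = DMSO wells with 750 nM protein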
Target sequence (P20393 whole entry, looked up): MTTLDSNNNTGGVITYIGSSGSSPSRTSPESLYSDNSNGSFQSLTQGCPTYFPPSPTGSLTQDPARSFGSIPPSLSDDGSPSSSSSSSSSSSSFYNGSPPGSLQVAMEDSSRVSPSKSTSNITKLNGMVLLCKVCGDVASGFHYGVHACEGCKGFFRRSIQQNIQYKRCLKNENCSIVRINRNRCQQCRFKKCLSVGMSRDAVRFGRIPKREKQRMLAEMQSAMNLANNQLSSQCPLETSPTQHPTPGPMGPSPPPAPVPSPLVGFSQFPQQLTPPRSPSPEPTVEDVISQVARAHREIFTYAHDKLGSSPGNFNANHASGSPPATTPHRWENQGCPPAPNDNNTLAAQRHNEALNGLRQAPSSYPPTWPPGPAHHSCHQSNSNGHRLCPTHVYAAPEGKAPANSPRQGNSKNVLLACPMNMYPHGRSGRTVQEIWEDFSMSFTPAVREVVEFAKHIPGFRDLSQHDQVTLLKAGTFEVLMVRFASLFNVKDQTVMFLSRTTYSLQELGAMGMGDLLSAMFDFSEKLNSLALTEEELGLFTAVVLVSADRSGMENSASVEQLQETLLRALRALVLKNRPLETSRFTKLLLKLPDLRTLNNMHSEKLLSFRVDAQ
RAM network inh – yeast RAM network inhibition; inhibition, % at 50 µM; S. cerevisiae dse1pr::URA3 reporter, 5-FOA growth OD615, 2 d; analog-sensitive cbk1-as2 kinase mutant strain; AID 868; 190,000 compounds, 1.8% hits;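 active = inhibition above a set limit, 3 SD over mean compound inhibition, cut at about 8.4% in these data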;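 note: 0% = DMSO-only wells with no growth and 100% = 10 µM 1-NA-PP1 full growth; inhibition rescues growth on 5-FOA so higher OD means more RAM inhibition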
An asterisk follows results filed as active; x = no result shown; ! = not active in a repeat. An excerpt weighted towards active compounds, which were near 2.9% of everything screened.

SMILES	PGE2 EP2 inh	EP2 modulator	SKN-1 inh	PG9 Ab binder	NR1D1 modulator	RAM network inh
O=C(NCCc1nnc2ccc(NCc3ccc(Cl)cc3)nn12)c1ccccc1	1.7	10.0	-5.2	0.0	-3.6	8.5*
Cc1ccc2nc(-c3ccc(NC(=O)c4ccc(N)cc4)c(S(=O)(=O)O)c3)sc2c1	45.9*	-11.6	x	x	x	x
S=c1[nH]nc(-c2cccs2)n1/N=C/c1cn(-c2ccccc2)nc1-c1cccs1	7.4	85.6*	-5.1	-0.8	1.7	x
O=C(Nc1ccccc1)C1=C(c2ccccc2)S(=O)(=O)CCS1(=O)=O	45.9*	-89.1	8.4	0.4	-1.2	4.2
S=c1[nH]nc(-c2ccccc2)o1	30.3	34.7	7.1	6.7	-1.9	-0.4
Cc1cc2ccc(OC(=O)c3ccc(N=C(N)N)cc3)cc2oc1=O	116.0*	4.0	x	x	x	x
Cc1cc(O)c2c(CN3CCN(Cc4ccccc4)CC3)cc(=O)oc2c1	x	x	8.3	-2.7	-2.5	x
CCOC(=O)c1sc(NC(=O)C2=CC(=O)c3ccccc3C2=O)nc1C	7.1	-17.4	x	x	x	x
CCc1ccc(C(=O)Nc2ccc3nc(C)ccc3c2)cc1	x	x	44.0*	-0.4	1.6	x
Cc1ccc(CN2CCC(n3nccc3NC(=O)c3ccccc3C)CC2)o1	x	x	35.5*	1.5	0.7	x
O=C(O)CCCNc1cc(N2CCN(C(=O)c3ccco3)CC2)c2noc3c2c1C(=O)c1ccccc1-3	x	x	47.0	-46.1	-5.0	x
O=C(COc1ccc2c(c1)C(=O)CC1(CCCCC1)O2)NCc1ccccn1	2.6	2.1	-16.1	1.5	2.0	0.0
CCc1ccc(-c2cc(C(F)(F)F)n3nc(C(=O)Nc4c(C)nn(Cc5ccccc5C)c4C)cc3n2)s1	12.7	8.8	18.8	x	x	2.1
CCCc1c(-c2ccc(O)cc2)nn(-c2ccc(O)cc2)c1-c1ccc(O)cc1	100.4*	-22.4	1.0	x	x	x
O=C(CCN1CCOCC1)Nc1c(-c2ccccc2)c2cc(Br)ccc2[nH]c1=O	4.5	16.3	7.1	-0.9	-6.8	-0.1
Nc1ccn([C@@H]2O[C@H](C(=O)Nc3ccc(Oc4ccccc4)nc3)[C@@H](O)[C@H]2O)c(=O)n1	x	x	7.6	0.6	2.1	x
Cc1cc(-c2cncnc2C2CCCN(C(=O)Nc3ccccc3F)C2)on1 (configuration not stated)	x	-45.2	x	x	x	x
COc1cc2nc(C3CC3)n(NC(=O)c3ccc(Cl)cc3)c(=O)c2cc1OC	8.2	23.6	36.9*	-3.8	-1.0	1.0
COc1ccc(OC)c(C(=O)C2COC(=O)C2)c1 (configuration not stated)	5.7	-3.0	36.7*	-0.2	-2.6	-0.8
CC(C)(C)NC(=O)Cn1nnc(-c2ccccc2NC(=O)c2cc3ccccc3oc2=O)n1	9.9	-12.4	x	x	x	x
COc1ccccc1C(=O)COC(=O)c1ccccc1OCC(=O)Nc1ccc(SC(F)F)cc1	8.0	2.2	5.5	-4.1	0.3	9.2*
CCc1nn2c(C)cc(C)nc2c1-c1ccc(OC)cc1	x	22.8	x	x	x	x
CC(C)OCCCn1c(=S)[nH]c2cc3c(cc2c1=O)OCO3	1.3	14.6	38.5*	0.1	2.8	1.2
O=C(CCC(=O)N1CCOc2ccccc21)NC1CCCCCC1	x	x	-11.6	0.3	-0.1	x
N#Cc1c(Cl)nc(SCc2ccccc2)nc1-c1ccccc1	60.9*	16.1	x	x	x	5.6
SMILES	PGE2 EP2 inh	EP2 modulator	SKN-1 inh	PG9 Ab binder	NR1D1 modulator	RAM network inh
Cn1c(N)nc2c(nc(OCc3ccccc3)n2[C@H]2O[C@H](CO)[C@@H](O)[C@@H]2O)c1=O	57.2*	25.1	x	x	x	x
COc1ccc(Cl)cc1NC(=O)c1sc2nc(C)cc(C)c2c1N	4.5	-32.2	x	x	x	x
CCCCN1C(=O)C2ON(c3ccccc3C)C(c3ccco3)C2C1=O (configuration not stated)	12.0	63.5*	8.8	x	2.0	5.5
Cc1nc(SCC(=O)Nc2ccccc2F)c2c(C)c(C)sc2n1	6.8	30.2	x	x	x	x
Cn1ncc(S(=O)(=O)Cc2ccccc2)c(Cl)c1=O	88.8*	-33.0	5.8	-3.3	-3.5	x
C=C(C)Cn1c(SCc2ccc(Cl)cc2)nc2c1c(=O)n(C)c(=O)n2C	5.5	80.1*	x	x	x	x
